A selection: hits, their analogues and other compounds. The true share with any hit is near 1.3%.
VLA-4 inh: inhibition in human VLA-4 binding assay, primary screen, VLA-4 allosteric modulator project, MLPCN library, flow cytometry, VLA-4 expressing cells; 0.2% of 330,000 active; AID 2557, 2010; ligand binding flow cytometry; inhibition, % (about 7 µM as worked out from the volumes in the protocol); in the data active means inhibition above about 50%
A1 inh: caspase 3/7 activation in MEF A1-2A-BIM cells, primary screen, A1 inhibitor project, cell-based, luminescence, HTS. Caspase-Glo 3/7 luminescence, 3 h; percent of clofoctol response, vehicle zero. caspase activation, % (concentration not given with the values). 0.066% of 330,000 active. AID 2462, 2010;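 active means over half of replicate activation scores above 10%, or exactly half above 10 with the replicate mean above 10; inconclusive means replicate mean below 10 yet half the replicates above 10; inactive means over half of replicates below 10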
Beta2AR agonist: beta2AR agonists driving receptor internalization, primary screen, cell-based, FAP fluorogen, flow cytometry | AID 504454, 2011 | Am2.2-beta2AR cells | 0.43% of 340,000 active | response, % (test concentration not listed);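 active means response above a set limit, near 3 SD of response in nonfluorescent compounds, cut at about 42% in these data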
GRK2 aptamer HTS: compounds blocking aptamer binding on GRK2 – biochemical, human GRK2, bead flow cytometry, HTS, primary screen | Beta-adrenergic receptor kinase 1 (Homo sapiens), P25098 | FAM-aptamer displacement from GRK2 | inhibition of aptamer binding, % at 10 µM | 0.59% of 330,000 active | AID 488847, 2010;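 active means inhibition of aptamer binding above 40%, roughly 3 SD of noise, on plates passing a quality check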;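 further: median bead fluorescence of bound FAM aptamer so fluorescent compounds give negative values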
NTR1 agonist: agonists of human NTR1, primary screen, imaging, U2OS cells, beta-arrestin-GFP, high content; Neurotensin receptor type 1 (Homo sapiens), P30989; activation, % at 20 µM; NTR1-U2OS beta-arrestin-GFP spot imaging, agonist mode; AID 493036, 2011; 0.17% of 330,000 active;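 active means activation at or above 40% of the spot to cytoplasm intensity ratio, with at least 20 cells analyzed; inconclusive means wells under 20 cells, flagged as cytotoxic or low count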;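 further: 0% = DMSO without peptide and 100% = 100 nM NTR1 peptide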
Target sequence (P30989 whole entry, looked up): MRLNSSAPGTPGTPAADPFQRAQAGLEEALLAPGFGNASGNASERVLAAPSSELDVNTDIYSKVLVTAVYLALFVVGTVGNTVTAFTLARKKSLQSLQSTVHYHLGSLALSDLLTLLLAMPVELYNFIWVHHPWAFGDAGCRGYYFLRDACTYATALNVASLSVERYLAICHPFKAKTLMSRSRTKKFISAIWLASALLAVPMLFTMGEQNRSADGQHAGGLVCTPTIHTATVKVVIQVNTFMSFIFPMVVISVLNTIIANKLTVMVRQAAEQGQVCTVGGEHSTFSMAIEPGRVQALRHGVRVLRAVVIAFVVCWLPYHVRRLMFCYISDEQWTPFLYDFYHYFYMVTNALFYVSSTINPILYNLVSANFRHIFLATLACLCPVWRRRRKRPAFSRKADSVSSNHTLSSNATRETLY
B2AR ag CP1: beta2AR agonists via receptor internalization, confirmation, cell-based, FAP fluorogen, flow cytometry, single point, cherry pick 1 | shares compounds with Beta2AR agonist | Am2.2-beta2AR cells, FAP surface receptor; stronger effect = lower value | percent response (surface receptor), % at 10 µM | 25% of 1,100 active;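 active means surface receptor percent response at or below 58%, roughly 3 SD from nonfluorescent compounds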
B2AR FAP counter: flagged in Am2.2 fluorescence counterscreen for beta-2AR agonists; shares compounds with Beta2AR agonist; Am2.2 cells, FAP fluorogen flow cytometry; stronger effect = lower value; calls only at 10 µM; 1,100 tested, under 10 active; AID 588765;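 active means percent response below a set limit in fluorescence channel 1 and below 50% in channel 8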
The depositor's hits bear a star; i = inactive; ? = inconclusive; nt = no result given.

SMILES	VLA-4 inh	A1 inh	Beta2AR agonist	GRK2 aptamer HTS	NTR1 agonist	B2AR ag CP1	B2AR FAP counter
COc1cccc(NC2c3ccccc3C(=O)N2Cc2ccco2)c1 (stereo unspecified)	-2	0	69*	0	1	104	i
Cc1c(/C=N/NC(=O)c2ccc(O)cc2)c2ccccn2c1C(=O)c1ccc(F)cc1	-21	0	18	0	6	nt	nt
COc1ccc(CC(=O)Nc2cccc(-c3nnc(-c4ccc(C)cc4)o3)c2)cc1OC	-2	-1	50*	4	14	107	i
CCN(CC(=O)Nc1ccccc1OC)C(=O)CSCc1ccc(C)cc1	9	0	0	0	-1	nt	nt
CCOc1ccc(CNC(=O)c2ccc(NC(=O)C3=CSCCO3)cc2)cc1	9	-1	105*	2	0	21*	i
CCN(CC)S(=O)(=O)c1cc(NC(=O)C2=COCCO2)ccc1Cl	6	0	115*	2	2	24*	i
O=Cc1ccc(O)c2ncccc12	nt	nt	9	nt	11	98	i
Cc1nn(-c2ccccn2)c2c1C(=O)C(Br)CC2 (stereo unspecified)	nt	nt	-5	nt	nt	nt	nt
COc1ccc(-n2c(Cc3cc(=O)[nH]c(=O)[nH]3)nnc2SCC(=O)N2CCCC2)cc1	-6	0	1	0	5	nt	nt
NS(=O)(=O)c1ccc(NC(=O)COC(=O)c2cc([N+](=O)[O-])ccc2Cl)cc1	1	1	20	1	3	nt	nt
Cc1ccc(Cn2nc(C)c(NC(=O)CSc3nc4c(c(C(F)(F)F)n3)CCc3ccccc3-4)c2C)cc1	-45	0	46*	0	nt	73	i
CCC1(c2ccccc2)NC(=O)N(CC(=O)N(C)Cc2c(F)cccc2Cl)C1=O (stereo unspecified)	1	2	82*	1	-2	101	i
COc1ccc([C@H]2/C=C\CN(C(=O)c3ccccc3)[C@@H](C)C(=O)N2Cc2ccc(F)cc2)cc1	11	1	3	0	2	111	i
O=C(Cc1cccc(NC(=O)C2CCCN(C(=O)C3CCCC3)C2)c1)Nc1cccc(C(=O)N2CCOCC2)c1 (stereo unspecified)	nt	nt	-9	nt	nt	nt	nt
COc1ccc(Cl)c2sc(N(CCN(C)C)C(=O)c3ccc4c(c3)OCCO4)nc12	38	1	44*	0	2	128	i
Cc1occc1C(=O)N/N=C/C1=C(N2CCOCC2)C(=C/c2ccc(Cl)cc2Cl)/CC1	nt	nt	12	nt	nt	nt	nt
Cc1ccccc1NC(=O)COc1ccc(S(=O)(=O)N2CCCC2)cc1C	4	-1	-1	4	14	90	i
Cc1cc2ncc(-c3ccccc3)nc2cc1C	4	-12	-14	1	-1	nt	nt
COc1ccc(-c2nn3c(-c4ccccc4)nnc3s2)cc1	-23	0	-8	0	9	nt	nt
Cc1cc(C)nc(SCC(=O)Nc2ccccc2[N+](=O)[O-])n1	nt	-1	1	0	1	nt	nt
Nc1nc(=S)c2[nH]c(=S)[nH]c2[nH]1	nt	nt	-1	nt	nt	nt	nt
O=c1nc(-c2ccccc2)c2ccccc2[nH]1	0	0	60*	0	-1	113	i
CC1CCCN(C(=O)C(C)Sc2nc(-c3ccccc3)cc(C(F)(F)F)n2)C1 (stereo unspecified)	17	0	15	5	6	67	i
O=C1CN(S(=O)(=O)c2cccc(Cl)c2Cl)c2ccccc2N1	-57	0	46*	0	1	26*	i
